# Assay results as given in PubChem BioAssay (NCATS).
# Several values for one entry are separate records, joined by “and”; a condition that tells them apart may be missing. Equal values may be shown once. Inconclusive results are not listed. Where a call stands in place of a potency, no number is given. Activity calls are given as the source filed them. Unless noted, the call rests on the fitted dose curve; in most records, active means well fitted curve in the direction sought with a large enough effect; inconclusive means small, poorly fitted or top-dose-only effect, or another doubt; inactive means no such curve, though single readings can be large; an effect the other way counts as inactive or inconclusive.
# Columns and labels:
# [1] = system: Zika virus NS2B-NS3 protease; assay: Primary screen GU AMC qHTS for Zika virus inhibitors (AID 1347154); further: nearly all actives have a fitted effect of over 70% in size
# Summary of the method: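 Unlinked Zika NS2B hydrophilic domain/NS3 protease domain noncovalent complex (25 nM final) in 10 mM Tris-HCl pH 8.0, 0.01% Tween 20, with AMC peptide substrate. Fluorescence (ex 340, em 450 nm) change over 15 min, room temperature; percent inhibition fitted to 4-parameter Hill equation.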
# [2] = Counterscreen qHTS for small molecule stabilizers of the endoplasmic reticulum resident proteome: GLuc-NoTag assay (AID 1508627);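 further: SH-SY5Y cells given compound then 100 nM thapsigargin to empty ER calcium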
# Summary of the method: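 SH-SY5Y cells stably expressing constitutively secreted GLuc (no SERCaMP tag) were pre-incubated 5 h, treated with compound for 19 h, then 100 nM thapsigargin for 4 h at 37C; medium GLuc read by coelenterazine luminescence.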
# [3] = Confirmatory qHTS for small molecule stabilizers of the endoplasmic reticulum resident proteome: Secreted ER Calcium Modulated Protein (SERCaMP) assay (AID 1508628);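 further: SH-SY5Y cells given compound 16 h then thapsigargin 100 nM for 4 h; nearly all actives have a fitted effect of over 40% in size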
# Summary of the method: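 We seeded SH-SY5Y-GLuc-SERCaMP cells, added compounds (three concentrations in the primary run, eleven up to 76.6 uM in confirmation), incubated 16 h, depleted ER calcium with thapsigargin, and read luciferase 4 h later.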
# [4] = Primary qHTS for small molecule stabilizers of the endoplasmic reticulum resident proteome: Secreted ER Calcium Modulated Protein (SERCaMP) assay (AID 1508630)
# Summary of the method: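 GLuc-SERCaMP-expressing SH-SY5Y cells, pretreated 16 h with compound, are challenged with thapsigargin to empty ER calcium stores; after 4 h, coelenterazine is added directly to the medium and luminescence is imaged.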
# [5] = AP1 Signaling Pathway (AID 357; active means well fitted curve in either direction with a large enough effect, not every such curve was filed as active;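 further: ME-180 reporter cells stimulated with EGF at its EC50 level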); settings: ME-180 AP-1-bla reporter, EGF-induced, beta-lactamase ratio, 5 h
# Summary of the method: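 Read-out was the 460nm/530nm emission ratio (excitation 405nm) after CCF4 loading for 2.5 hours at room temperature. Cells carried an AP-1-driven beta-lactamase reporter, were stimulated with EC50 EGF plus compound for 5 hours, and AC50 values came from titrations.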
# [6] = Stat Signaling Pathway (AID 446; active means well fitted curve in either direction with a large enough effect, not every such curve was filed as active;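 further: ME-180 cervical cancer cells given 40 pM IL-6 alongside compound; SIE-controlled beta-lactamase reporter measured as 460/530 nm FRET emission ratio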); settings: ME-180 SIE beta-lactamase reporter, IL-6 stimulated, 5 h; at 17.2 µM (top of the series)
# Summary of the method: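 ME-180 SIE-bla cells; overnight plating; cpd + IL-6 40 pM, 5 h, 37 C; LiveBLAzer 2.5 h RT; 460/530 nm emission ratio. Normalized to 300 pM IL-6 and 125 nM JAK inhibitor controls.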
# [7] = biological target: Glucocorticoid receptor (Homo sapiens) (UniProt P04150); assay: GR-GFP Redistribution (AID 450;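 active means compounds whose dose series gives a full or clear partial fitted curve of increased nuclear translocation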; further: potency means the concentration at half of the fitted maximal effect); settings: U2OS GR-GFP nuclear translocation, laser cytometry, 2 h
# Chain of Glucocorticoid receptor (Homo sapiens) (P04150 whole entry, looked up): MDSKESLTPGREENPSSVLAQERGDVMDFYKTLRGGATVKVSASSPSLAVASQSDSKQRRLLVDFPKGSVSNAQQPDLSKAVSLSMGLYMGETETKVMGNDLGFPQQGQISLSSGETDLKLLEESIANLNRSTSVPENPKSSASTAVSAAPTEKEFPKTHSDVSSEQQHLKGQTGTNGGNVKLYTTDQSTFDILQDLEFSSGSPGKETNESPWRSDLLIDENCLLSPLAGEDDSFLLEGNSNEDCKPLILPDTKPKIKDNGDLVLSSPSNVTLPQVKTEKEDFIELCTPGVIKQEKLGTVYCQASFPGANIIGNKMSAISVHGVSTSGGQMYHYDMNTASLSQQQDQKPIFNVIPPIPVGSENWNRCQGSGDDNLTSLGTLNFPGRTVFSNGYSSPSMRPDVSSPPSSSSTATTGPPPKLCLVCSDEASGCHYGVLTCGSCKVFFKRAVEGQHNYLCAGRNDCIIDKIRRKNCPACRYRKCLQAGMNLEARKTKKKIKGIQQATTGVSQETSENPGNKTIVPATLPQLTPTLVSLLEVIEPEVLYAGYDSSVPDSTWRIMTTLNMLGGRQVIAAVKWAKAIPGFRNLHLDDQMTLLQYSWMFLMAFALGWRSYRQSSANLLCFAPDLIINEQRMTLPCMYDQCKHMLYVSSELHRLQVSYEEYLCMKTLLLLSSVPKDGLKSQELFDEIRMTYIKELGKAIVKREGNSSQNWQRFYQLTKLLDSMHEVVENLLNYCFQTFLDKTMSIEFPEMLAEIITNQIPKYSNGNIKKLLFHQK
# [8] = biological target: Mitogen-activated protein kinase 10 (Mus musculus) (UniProt Q61831); assay: JNK3 AlphaScreen Assay (AID 530; active means well fitted curve in either direction with a large enough effect, not every such curve was filed as active;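 further: kinase came from lysate of stimulated human HepG2 cells; signal reports phosphorylation of biotinylated GST-cJun 1-79 at Ser73 with 10 µM ATP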)
# Summary of the method: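 JNK3 came from HepG2 lysates pre-activated with IL-1beta and TNF-alpha and phosphorylated biotinylated GST-cJun (1-79) at 10 uM ATP, pH 7.6, room temperature. Compounds were titrated. AlphaScreen signal used anti-phospho-cJun (Ser73) antibody.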
# [9] = biological target: Guanine nucleotide-binding protein G(i) subunit alpha-1 (Homo sapiens) (UniProt P63096); assay: qHTS Assay for Inhibitors of RGS12 GoLoco Motif Activity (Green Fluorophore) (AID 879);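 further: negative values mean loss of peptide binding seen as reduced polarization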
# Chain of Guanine nucleotide-binding protein G(i) subunit alpha-1 (Homo sapiens) (P63096 whole entry, looked up): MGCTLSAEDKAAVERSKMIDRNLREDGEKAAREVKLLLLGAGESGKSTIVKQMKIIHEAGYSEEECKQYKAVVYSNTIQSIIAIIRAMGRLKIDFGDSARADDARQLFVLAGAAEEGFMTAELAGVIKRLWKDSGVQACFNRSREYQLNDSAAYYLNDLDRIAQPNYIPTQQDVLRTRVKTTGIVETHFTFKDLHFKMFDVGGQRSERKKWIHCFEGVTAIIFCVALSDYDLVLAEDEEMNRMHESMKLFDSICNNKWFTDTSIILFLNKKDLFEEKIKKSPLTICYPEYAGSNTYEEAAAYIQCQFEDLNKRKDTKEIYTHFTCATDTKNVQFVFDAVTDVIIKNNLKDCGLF
# Summary of the method: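 Fluorescence polarization assay: 50 nM Gαi1 with 10 nM FITC-labeled RGS12 GoLoco peptide in 10 mM Tris pH 7.5, 150 mM NaCl, 0.1 mM GDP, 0.05% NP40, 10 min at room temperature with compound.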
# [10] = biological target: Muscarinic acetylcholine receptor M1 (Rattus norvegicus) (UniProt P08482); assay: qHTS Assay for Antagonists of Acetylcholine Muscarinic M1 Receptor: Kinetic Measurement of Intracellular Calcium Response (AID 943); further: potency means the concentration at half of the fitted maximal effect; nearly all actives have a fitted effect of over 75% in size
# Chain of Muscarinic acetylcholine receptor M1 (Rattus norvegicus) (P08482 whole entry, looked up): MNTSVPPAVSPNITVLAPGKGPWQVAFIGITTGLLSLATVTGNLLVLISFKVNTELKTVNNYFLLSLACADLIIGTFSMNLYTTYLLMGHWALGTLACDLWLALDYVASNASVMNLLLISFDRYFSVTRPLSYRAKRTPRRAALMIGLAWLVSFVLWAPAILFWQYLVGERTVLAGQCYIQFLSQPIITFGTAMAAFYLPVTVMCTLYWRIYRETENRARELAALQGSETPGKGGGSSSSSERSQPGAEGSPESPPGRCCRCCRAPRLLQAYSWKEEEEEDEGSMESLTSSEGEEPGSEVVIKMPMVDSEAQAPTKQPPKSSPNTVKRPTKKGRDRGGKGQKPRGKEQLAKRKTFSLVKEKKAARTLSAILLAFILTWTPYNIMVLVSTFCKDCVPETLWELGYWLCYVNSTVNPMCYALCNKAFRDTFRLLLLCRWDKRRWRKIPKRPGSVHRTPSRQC
# Summary of the method: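 Intracellular calcium flux, recorded with Fluo-4 in a kinetic plate reader, served as signal; the response to carbachol at EC80 (100 nM final) was taken as maximal over minimal fluorescence after a 10 min compound pre-incubation in rat M1-CHO cells.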
# [11] = biological target: Muscarinic acetylcholine receptor M1 (Rattus norvegicus) (UniProt P08482); assay: qHTS Assay for Antagonists of Acetylcholine Muscarinic M1 Receptor: Measurement of IP-One Response (AID 944); further: potency means the concentration at half of the fitted maximal effect; nearly all actives have a fitted effect of over 75% in size
# Summary of the method: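 Steps: plate transfected CHO-M1 cells overnight; add test compound, 10 min; add carbachol (200 nM, EC80) in stimulation buffer with LiCl; incubate 30 min; add labelled IP1 tracer and anti-IP1 antibody in lysis buffer; read HTRF after 10 min.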
# [12] = biological target: Pyruvate kinase (Leishmania mexicana) (UniProt Q27686); assay: qHTS Validation Assay for Inhibitors of Leishmania Mexicana Pyruvate Kinase (AID 945)
# Chain of Pyruvate kinase (Leishmania mexicana) (Q27686 2-499 E452W): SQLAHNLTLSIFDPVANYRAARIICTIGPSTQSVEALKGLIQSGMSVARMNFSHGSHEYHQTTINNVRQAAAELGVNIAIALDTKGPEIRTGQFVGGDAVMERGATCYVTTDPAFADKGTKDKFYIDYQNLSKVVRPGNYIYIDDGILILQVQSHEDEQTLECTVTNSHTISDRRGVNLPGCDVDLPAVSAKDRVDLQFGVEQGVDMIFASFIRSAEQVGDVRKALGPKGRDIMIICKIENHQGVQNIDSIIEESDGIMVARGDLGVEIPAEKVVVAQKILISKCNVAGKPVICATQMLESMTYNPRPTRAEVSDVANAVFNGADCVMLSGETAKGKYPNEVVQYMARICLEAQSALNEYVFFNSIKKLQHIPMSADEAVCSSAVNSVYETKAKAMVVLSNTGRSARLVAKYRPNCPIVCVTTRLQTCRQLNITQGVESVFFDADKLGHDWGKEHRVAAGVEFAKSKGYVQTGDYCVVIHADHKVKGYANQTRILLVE
# Summary of the method: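 Pyruvate kinase activity of E451W LmPYK (0.2 nM) was followed as ATP output after 1 h at room temperature with 0.5 mM PEP and 0.1 mM ADP, detected by PKLight luminescence.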
# [13] = biological target: Pyruvate kinase PKM (Homo sapiens) (UniProt P14618); assay: qHTS Assay for Activators of Human Muscle Pyruvate Kinase (AID 954; active means well fitted curve in the direction sought with a large enough effect, not every such curve was filed as active)
# Chain of Pyruvate kinase PKM (Homo sapiens) (P14618 whole entry, looked up): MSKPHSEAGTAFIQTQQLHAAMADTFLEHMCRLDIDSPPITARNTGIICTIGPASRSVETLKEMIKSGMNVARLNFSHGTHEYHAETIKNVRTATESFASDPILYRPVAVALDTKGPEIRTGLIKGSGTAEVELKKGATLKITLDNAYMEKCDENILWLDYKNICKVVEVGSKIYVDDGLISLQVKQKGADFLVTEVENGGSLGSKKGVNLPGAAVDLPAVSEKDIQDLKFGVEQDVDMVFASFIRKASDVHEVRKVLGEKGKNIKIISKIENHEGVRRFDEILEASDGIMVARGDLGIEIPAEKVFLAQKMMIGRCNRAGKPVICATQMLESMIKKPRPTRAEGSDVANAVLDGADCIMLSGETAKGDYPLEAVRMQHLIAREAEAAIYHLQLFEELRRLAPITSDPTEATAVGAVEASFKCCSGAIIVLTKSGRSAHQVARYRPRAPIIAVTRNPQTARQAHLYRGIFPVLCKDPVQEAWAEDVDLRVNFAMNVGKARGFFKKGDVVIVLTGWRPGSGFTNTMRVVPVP
# Summary of the method: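 Luminescence from a luciferase ATP-detection/stop reagent reported PKM2 activity. Reactions contained 0.1 nM purified human enzyme, 0.5 mM PEP, 0.1 mM ADP and 7 mM MgCl2 at pH 7.2, run 1 h at RT.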
# [14] = biological target: alpha-glucosidase (Oryza sativa, rice) (UniProt Q653V4); assay: Counterscreen for Glucocerebrosidase Inhibitors: qHTS Assay for Rice alpha-Glucosidase at pH 5.0 (AID 997)
# Summary of the method: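 Rice alpha-glucosidase (4 nM final) with 400 uM 4-methylumbelliferyl-alpha-D-glucopyranoside in citrate buffer pH 5.0, 20 min at room temperature, stopped at pH 10; fluorescence 365/440 nm, compounds 0.7 nM–77 uM, AC50 from Hill fits.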
# [15] = qHTS Assay for Lipid Storage Modulators (AID 1519; calls by dose curve); settings: Drosophila S3 cells, BODIPY lipid droplet/cell ratio, laser cytometry, cells loaded with oleic acid
# Summary of the method: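 Cells seeded at 5,000 per well were treated with compounds over a concentration series and loaded with oleic acid (400 uM, as added). Lipid droplet fluorescence (488 nm excitation, 500-530 nm channel) was read by laser-scanning cytometry and normalized to 20 uM Triacsin C.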
# [16] = biological target: Ubiquitin carboxyl-terminal hydrolase 1 (Homo sapiens) (UniProt O94782); assay: Inhibitors of USP1/UAF1: Pilot qHTS (AID 504865);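 further: rhodamine fluorescence freed from ubiquitin-rhodamine substrate followed over time; top concentration of the series differs between compounds; nearly all actives have a fitted effect of over 35% in size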
# Chain of Ubiquitin carboxyl-terminal hydrolase 1 (Homo sapiens) (O94782 whole entry, looked up): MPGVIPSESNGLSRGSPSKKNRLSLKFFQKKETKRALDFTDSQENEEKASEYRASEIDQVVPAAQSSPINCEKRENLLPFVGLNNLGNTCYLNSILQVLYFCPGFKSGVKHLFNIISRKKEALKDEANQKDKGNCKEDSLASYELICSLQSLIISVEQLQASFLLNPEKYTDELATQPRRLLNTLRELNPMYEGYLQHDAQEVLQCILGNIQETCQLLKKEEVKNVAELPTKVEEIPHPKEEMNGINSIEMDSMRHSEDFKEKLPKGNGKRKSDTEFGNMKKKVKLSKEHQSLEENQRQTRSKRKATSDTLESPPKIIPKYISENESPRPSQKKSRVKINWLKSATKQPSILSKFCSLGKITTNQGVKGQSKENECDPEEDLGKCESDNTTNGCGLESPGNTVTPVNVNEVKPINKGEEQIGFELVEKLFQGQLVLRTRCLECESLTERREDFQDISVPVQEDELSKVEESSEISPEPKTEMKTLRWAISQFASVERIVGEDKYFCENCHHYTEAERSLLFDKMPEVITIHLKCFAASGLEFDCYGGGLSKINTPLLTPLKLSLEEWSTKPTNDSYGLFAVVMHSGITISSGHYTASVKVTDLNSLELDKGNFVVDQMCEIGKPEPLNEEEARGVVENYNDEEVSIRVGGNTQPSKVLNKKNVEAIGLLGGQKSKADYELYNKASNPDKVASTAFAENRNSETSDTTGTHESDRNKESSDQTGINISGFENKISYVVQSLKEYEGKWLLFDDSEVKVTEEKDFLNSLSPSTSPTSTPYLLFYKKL
# Summary of the method: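 USP1/UAF1 complex (1nM) preincubated with compound 15 min at room temperature, then Ub-Rho substrate (150nM final) added. Fluorescence read kinetically at 480/540 nm, 6 reads every 60 seconds. Buffer: 50mM HEPES pH 7.8, 0.5mM EDTA, 0.1 mg/ml BSA, 1mM TCEP, 0.01% Tween-20.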
# [17] = biological target: DNA dC->dU-editing enzyme APOBEC-3G (Homo sapiens) (UniProt Q9HC16); assay: qHTS for inhibitors of Vif-A3G interactions: Validation (AID 588379)
# Chain of DNA dC->dU-editing enzyme APOBEC-3G (Homo sapiens) (Q9HC16 whole entry, looked up): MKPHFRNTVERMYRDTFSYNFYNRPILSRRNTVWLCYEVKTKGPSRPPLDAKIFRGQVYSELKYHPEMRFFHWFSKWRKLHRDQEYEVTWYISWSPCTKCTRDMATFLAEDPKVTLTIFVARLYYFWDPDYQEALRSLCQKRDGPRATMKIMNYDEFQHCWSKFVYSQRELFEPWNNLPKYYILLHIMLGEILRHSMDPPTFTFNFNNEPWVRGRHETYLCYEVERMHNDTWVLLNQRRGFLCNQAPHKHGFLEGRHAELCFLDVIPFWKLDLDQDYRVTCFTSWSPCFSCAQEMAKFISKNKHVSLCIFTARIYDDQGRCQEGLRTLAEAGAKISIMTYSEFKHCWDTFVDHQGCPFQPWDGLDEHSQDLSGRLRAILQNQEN
# Summary of the method: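 HeLa cells stably expressing Vif and A3G-eYFP, 700 cells/well, incubated overnight at 37 deg C, then exposed to compound overnight at 37 deg C. Inhibition of Vif-mediated degradation read as increased yellow fluorescence (Ex 488/Em 500-530) by laser-scanning cytometry.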
# [18] = Cell Viability qHTS for small molecule stabilizers of the endoplasmic reticulum resident proteome (AID 1508629); settings: cell viability counter-screen, 100 nM thapsigargin for final 4 h;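 further: human SH-SY5Y neuroblastoma cells carrying the GLuc-SERCaMP reporter; compound exposure about 46 h in total before the viability read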
smiles,measurement,setting,value
CC(C)N1CCN(c2ccc(C(=O)c3c(-c4ccc(O)cc4)sc4cc(O)ccc34)cc2)CC1,Potency,[1],inactive
same,Potency,[2],inactive
N[C@@H](CCS(=O)O)C(=O)O,Potency,[1],inactive
same,Potency,[2],inactive
same,Potency,[3],inactive
same,Potency,[4],inactive
C[C@@H]([C@H](O)c1ccc(O)cc1)N1CCC(Cc2ccccc2)CC1,"activity change, negative = inhibition",[5]; at 17.2 µM (top of the series),-4.89% (inactive)
same,"activity change, negative = inhibition",[5]; at 38 µM (top of the series),-7.76% (inactive)
same,"activity, negative = inhibition",[6],8.14% (inactive)
same,Potency,[7],> 46 µM (inactive) and > 20.6 µM (inactive)
same,Potency,[8],inactive
same,outcome,[9],inactive
same,Potency,[10],12.6 µM (active)
same,Potency,[11],7.94 µM (active)
same,Potency,[12],inactive
same,outcome,[13],inactive
same,outcome,[14],inactive
same,"activity change, negative = inhibition",[15]; at 25.7 µM (top of the series),-1.79% (inactive)
same,max response,[15]; measured here: cell count channel max response,-1.79%
same,max response,[15]; measured here: lipid channel max response,-6.29%
same,Potency,[16],inactive
same,Potency,[17],inactive
same,Potency,[1],inactive
same,Potency,[2],inactive
same,max response,[18],-8.82% (inactive)
